MEKK3 PB1 HTS: modulators of MEKK3-MEK5 PB1 binding, primary screen, biochemical, wildtype MEKK3, multiplex bead flow cytometry, Alexa488-MEK5 | Mitogen-activated protein kinase kinase kinase 3 (Homo sapiens), Q99759 | bead-based flow cytometry, Alexa488-MEK5 binding to MEKK3; actives lie on both sides; 0 = blocked by unlabeled MEK5, 100 = vehicle | binding response (% of control), % at 10 µM | hit rate 1.4% among 290,000;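 active = binding response more than 3 SD above or below the average of its plate-row segment, actives on both sides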;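 also: Alexa488 bead fluorescence after subtracting the streptavidin-only scavenger bead signal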
MEKK2 WT-MEK5: modulators of MEK5 binding to wildtype MEKK2, primary screen, biochemical, multiplex bead flow cytometry, Alexa488-MEK5. Mitogen-activated protein kinase kinase kinase 2 (Homo sapiens), Q9Y2U5. Alexa488-MEK5 binding to MEKK2 WT; actives lie on both sides. binding response (% of control), % at 10 µM. hit rate 1.1% among 290,000. AID 1531, 2009; in the data active = binding response below about 67% or above about 130%
GRK2 aptamer HTS: compounds blocking aptamer binding on GRK2 – biochemical, human GRK2, bead flow cytometry, HTS, primary screen; Beta-adrenergic receptor kinase 1 (Homo sapiens), P25098; inhibition of aptamer binding, % at 10 µM; FAM-aptamer displacement from GRK2; hit rate 0.59% among 330,000;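 active = inhibition of aptamer binding above 40%, roughly 3 SD of noise, on plates passing a quality check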;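 also: median bead fluorescence of bound FAM aptamer so fluorescent compounds give negative values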
Target sequence (P25098 whole entry, looked up): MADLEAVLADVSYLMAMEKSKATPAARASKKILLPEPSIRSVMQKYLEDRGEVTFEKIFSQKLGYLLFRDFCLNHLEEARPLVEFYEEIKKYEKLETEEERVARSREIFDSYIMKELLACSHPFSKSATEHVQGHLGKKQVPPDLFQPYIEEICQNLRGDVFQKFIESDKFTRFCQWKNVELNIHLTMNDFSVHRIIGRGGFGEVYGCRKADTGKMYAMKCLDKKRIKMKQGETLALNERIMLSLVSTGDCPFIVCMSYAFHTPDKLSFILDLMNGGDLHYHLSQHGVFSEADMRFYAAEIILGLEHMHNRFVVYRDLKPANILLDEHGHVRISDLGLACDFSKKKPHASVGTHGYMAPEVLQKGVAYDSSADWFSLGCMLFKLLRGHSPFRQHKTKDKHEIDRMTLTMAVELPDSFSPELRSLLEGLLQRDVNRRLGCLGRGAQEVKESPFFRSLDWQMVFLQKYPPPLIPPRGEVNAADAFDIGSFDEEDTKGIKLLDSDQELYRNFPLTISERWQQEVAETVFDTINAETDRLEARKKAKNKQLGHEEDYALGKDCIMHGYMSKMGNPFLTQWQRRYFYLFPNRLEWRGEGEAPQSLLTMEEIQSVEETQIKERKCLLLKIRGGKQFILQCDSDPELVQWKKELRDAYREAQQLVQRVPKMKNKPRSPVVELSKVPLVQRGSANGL
MEKK2mut PB1 HTS: MEK5 binding signal on mutant MEKK2 PB1, primary screen, biochemical, multiplex bead flow cytometry, Alexa488-MEK5; Alexa488-MEK5 binding to MEKK2 mutant; hit rate 0.35% among 290,000; percent response, % at 10 µM; in the data active = percent response above about 24%, passing the limit was not always enough
MEKK2wt confirm: modulators of MEK5 binding to wildtype MEKK2, confirmation, biochemical, single concentration, multiplex bead flow cytometry | AID 1892, 2009 | binding response (% of control), % at 10 µM | hit rate 2.4% among 5,900 | shares compounds with MEKK3 PB1 HTS | Alexa488-MEK5 binding to MEKK2 WT; actives lie on both sides; in the data active = binding response below about 16% or above about 210%; inactive = in between
MEKK2mut-MEK5: mutant MEKK2 PB1-MEK5 binding signal retest – biochemical, single concentration, multiplex bead flow cytometry, confirmation; shares compounds with MEKK3 PB1 HTS; Alexa488-MEK5 binding to MEKK2 mutant; percent response, % at 10 µM; hit rate 2% among 5,900; AID 1893, 2009; in the data active = percent response mostly above about 71%, no sharp cut-off; inactive = mostly below about 38%;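 also: higher means compound restores mutant binding toward wildtype level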
MEKK3 confirm: MEKK3 wild-type PB1 binding to MEK5, inhibitors, confirmation, biochemical, bead multiplex flow cytometry, single concentration, wildtype; binding response (% of control), % at 10 µM; Alexa488-MEK5 binding to MEKK3; active compounds read low; hit rate 1.8% among 5,900; shares compounds with MEKK3 PB1 HTS;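 active = binding response below 72% of control, or above a set upper limit, though filed actives all read lower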;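 also: lower values mean stronger disruption of MEK5 binding to MEKK3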
Large screens that a line does not name were inactive (follow-up assays come after a bar, where shown); [ ] = another dose, or the depositor's remark. Sampled rows, rich in hits. Any-hit rate of the full collection: about 2.5%.

COc1cccc(NC(=O)c2ccc(NCCCN3CCC(C)CC3)c([N+](=O)[O-])c2)c1	none
Cc1ccc(S(=O)(=O)NCCC(=O)NCC(c2cccs2)N2CCOCC2)cc1 (stereo not drawn)	none (no result: MEKK3 PB1 HTS, MEKK2 WT-MEK5, MEKK2mut PB1 HTS)
CCOC(=O)COc1ccc(/C=C2/C(=O)NN(c3ccc(F)cc3)C2=O)cc1OC	MEKK2 WT-MEK5 167 | MEKK2wt confirm inactive | MEKK2mut-MEK5 inactive | MEKK3 confirm inactive
COc1cc(NC(=O)C2CCN(S(=O)(=O)c3cccnc3)CC2)cc(OC)c1OC	MEKK2mut PB1 HTS 25 | MEKK2wt confirm inactive | MEKK2mut-MEK5 inactive | MEKK3 confirm inactive
COc1ccc(-n2nc(C(=O)NCC(=O)NCCCN3CCC(C)CC3)c3ccccc3c2=O)cc1Cl	none
COC(=O)c1ccccc1NC(=O)C1CCN(c2ncnc3c2nc2n3CCCCC2)CC1	none
COC(=O)CCC(=O)OC1(C)C(=O)C=C2C=C(C3CC3)N(C3CCCC3)C=C2C1=O (stereo not drawn)	MEKK2 WT-MEK5 149 | MEKK2wt confirm inactive | MEKK2mut-MEK5 inactive | MEKK3 confirm inactive
COc1ccccc1CN1CCC(n2nccc2NC(=O)CCCc2ccccc2)CC1	MEKK2 WT-MEK5 142 | MEKK2wt confirm inactive | MEKK2mut-MEK5 inactive | MEKK3 confirm inactive
O=C1Nc2ccccc2C1=Nc1ccc(F)cc1	none
CCOC(=O)CCC(=O)NCc1ccc2c(c1)cc(C)n2C	MEKK3 PB1 HTS 74[inhibitor] | MEKK2wt confirm inactive | MEKK2mut-MEK5 inactive | MEKK3 confirm inactive
COc1ccc([C@H]2CC(=O)C=C(c3ccccc3-c3ccccc3)C2)cc1	none (no result: MEKK3 PB1 HTS, MEKK2 WT-MEK5, MEKK2mut PB1 HTS)
COc1ccc(S(=O)(=O)n2cccc2)c(OC)c1	none
Cc1cc(C)c2c(NC(=S)NC(=O)c3ccccc3)n[nH]c2n1	MEKK3 PB1 HTS 42[inhibitor] | MEKK2wt confirm inactive | MEKK2mut-MEK5 inactive | MEKK3 confirm inactive
CC(NCC(O)COCCC12CC3CC(CC(C3)C1)C2)c1ccccc1 (stereo not drawn)	MEKK2 WT-MEK5 139 | MEKK2wt confirm inactive | MEKK2mut-MEK5 inactive | MEKK3 confirm inactive
CCC(=O)Nc1nnc(S(=O)(=O)N(C)c2cc(C)cc(C)c2)s1	none
CCCCN(C)CCNC(=S)Nc1ccc2nc(N3CCN(CC)CC3)cc(C)c2c1	MEKK2 WT-MEK5 134.0 | MEKK2wt confirm inactive | MEKK2mut-MEK5 inactive | MEKK3 confirm inactive
CCc1cccc2c(C(=O)C(F)(F)F)cn(CC(=O)N3CCOCC3)c12	MEKK3 PB1 HTS 147 | MEKK2wt confirm inactive | MEKK2mut-MEK5 inactive | MEKK3 confirm inactive
Nc1ncnc2nc(SCC(=O)Nc3ccccc3F)[nH]c12	none
CCOC(=O)c1c(NC(=O)CCC(=O)N2CCOCC2)sc2c1CC(C)(C)OC2	MEKK3 PB1 HTS 79[inhibitor] | MEKK2wt confirm inactive | MEKK2mut-MEK5 inactive | MEKK3 confirm inactive
O=C(Nc1cc(-c2ccccc2)[nH]n1)c1ccccc1F	MEKK3 PB1 HTS 35[inhibitor], MEKK2 WT-MEK5 38[inhibitor] | MEKK2wt confirm inactive | MEKK2mut-MEK5 inactive | MEKK3 confirm inactive
CCCN(CC(=O)Nc1ccccc1C)C(=O)/C=C/c1cccs1	MEKK3 PB1 HTS 140 | MEKK2wt confirm inactive | MEKK2mut-MEK5 inactive | MEKK3 confirm inactive
CCS(=O)(=O)c1ccc(O)c(NC(=O)COc2ccc(OC)cc2)c1	none
CCCC(=O)Nc1sc2c(c1C(=O)OCC)CC(C)(C)OC2	none

Source: PubChem BioAssay (NMMLSC)
